Compound activity: PubChem, National Center for Advancing Translational Sciences (NCATS)
Hits are enriched below; roughly 6% of the tested compounds scored in any of these assays.
D1 agonist – human D1 receptor agonism | P21728 | HEK293 T-REx D1 cells, calcium flux, agonist mode | activation, % at 2 µM | 360,000 tested, 1% active | AID 504660; in the data active means activation above about 30%; further: 0% is about no effect
Target sequence (P21728 whole entry, looked up): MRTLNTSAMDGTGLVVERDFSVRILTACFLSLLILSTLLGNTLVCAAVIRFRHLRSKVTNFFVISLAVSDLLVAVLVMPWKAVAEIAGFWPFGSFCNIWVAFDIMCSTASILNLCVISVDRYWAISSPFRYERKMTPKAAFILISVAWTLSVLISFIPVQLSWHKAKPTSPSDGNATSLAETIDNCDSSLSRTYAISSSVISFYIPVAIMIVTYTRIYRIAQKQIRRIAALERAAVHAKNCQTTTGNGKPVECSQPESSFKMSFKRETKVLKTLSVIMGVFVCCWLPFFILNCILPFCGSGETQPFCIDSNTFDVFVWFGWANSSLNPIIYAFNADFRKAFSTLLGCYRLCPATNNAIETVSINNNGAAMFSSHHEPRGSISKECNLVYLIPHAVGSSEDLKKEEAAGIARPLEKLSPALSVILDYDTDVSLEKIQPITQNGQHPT
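Tetracycline-induced HEK293 TREx D1 cells, force-coupled to calcium signalling, were dye-loaded with a no-wash calcium kit. Compound was pin-added after a 10 s baseline. Fluorescence was read kinetically at 1 cycle/s for 180 s, with calcium rises flagged as agonism.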
D3 ag – agonists of human D3 dopamine receptor; 410,000 tested, 0.58% active; max activation, %; P35462; AID 652048; D3R DiscoveRx beta-arrestin cells, luminescence, 90 min; in the data active means max activation above about 30%; further: 0% is about no effect
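Agonist mode: compounds and dopamine controls were applied to plated cells for 90 min at 37 degrees C after an overnight attachment at 1500 cells/well. Luminescent read-out followed 30 - 60 minutes at room temperature with DiscoveRx detection reagent.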
D1 antagonist – antagonists of human D1 dopamine receptor; HEK293 TREx D1 cells, calcium flux, dopamine EC80; stronger effect = lower value; AID 504652; activity change, negative = inhibition, % at 10 µM; 360,000 tested, 3.2% active; P21728; in the data active means activity change below about -30%; further: on the % scale 0 is the no-effect control and ±100 the full control effect
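HEK293 T-REx cells expressing inducible, force-coupled D1 receptor; no-wash Ca dye, 30–90 min RT. Cmpd → 180 s read at 1 Hz → EC80 DA → 180 s read.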
D3 antag – antagonists of human D3 dopamine receptor | AID 652054 | D3R cells, DiscoveRx beta-arrestin luminescence, antagonist mode; stronger effect = lower value | 360,000 tested, 2.5% active | max response, negative = inhibition, % | P35462; in the data active means max response below about -50%; inconclusive means no clear call, values can overlap the other calls; further: on the % scale 0 is the no-effect control and ±100 the full control effect
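Cells plated overnight at 1500 cells/well, then exposed to library compounds with dopamine controls for 90 minutes at 37 degrees C. DiscoveRx reagent added for 30–60 minutes at room temperature; luminescence read, quantitative HTS format.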
D1 potentiator – human D1 dopamine receptor positive modulation. P21728. HEK293 TREx D1 cells, calcium flux, dopamine EC20 potentiation. potentiation, % at 10 µM. 360,000 tested, 0.036% active. AID 504651; in the data active means potentiation above about 30%; further: 0% is about no effect
Active calls of the source: *; ? = inconclusive; . = no result shown; + = active, no number.

SMILES | D1 agonist | D3 ag | D1 antagonist | D3 antag | D1 potentiator
CCC1Nc2ncnc(N3CCN(c4ccccc4)CC3)c2N(Cc2ccc(Br)cc2)C1=O (centres undefined) | 3 | -88 | 4 | + | -2
COc1ccc(NC(=O)Cn2cc(C(=O)c3ccco3)c3ccccc32)cc1 | 0 | -4 | -87* | 1 | -5
COc1ccc(-c2cc(C)no2)cc1S(=O)(=O)NCC1CCN(Cc2cc(C)ccc2C)CC1 | 15 | -1 | 0 | -10 | -6
Cc1ccccc1CSc1cn(CC(=O)N2CCCCC2)c2ccccc12 | 3 | 17 | -6 | . | 0
O=C(Nc1c(C(=O)N2CCN(c3ccccc3)CC2)oc2ccccc12)c1ccco1 | 1 | -11 | -7 | . | 4
CC(=O)NN1C(=O)/C(=C/c2ccc(Br)o2)SC1=S | 1 | 1 | 10 | 1 | 0
CCCNC(=O)c1ccc2c(=O)c(O)c(-c3ccc(F)cc3)[nH]c2c1 | 1 | 14 | -59* | -13 | -9
C=CCNC(=O)COC(=O)c1ccc(Sc2nncn2C)c([N+](=O)[O-])c1 | 0 | 1 | -32* | -11 | 2
Cc1ccc(C(=O)c2oc3ccccc3c2NC(=O)C(C)Oc2ccccc2Cl)cc1 (centres undefined) | 2 | 2 | 0 | . | 0
CCCCOC(=O)c1ccc(NC(=O)Cc2coc3ccc(C(C)C)cc23)cc1 | 19 | 10 | -5 | . | -2
CC(C)N(C(=O)CSc1ccc(S(=O)(=O)N2CCCCC2)cn1)C(C)C | 0 | 10 | -5 | 8 | -4
COc1ccc(-c2noc(CCC(=O)N3CCN(c4ccccc4OC)CC3)n2)cc1 | . | 15 | . | 67 | .
c1ccc(N2CCN(c3cnccn3)CC2)nc1 | -1 | -1 | -41* | 4 | 4
CC(=O)Nc1ccc(NC(=O)C2(C)Cc3c(-c4ccccc4)ccnc3O2)cc1 (centres undefined) | . | -4 | . | -113* | .
O=C(OCCN1CCN(C2=NS(=O)(=O)c3ccccc32)CC1)c1ccccc1F | 2 | -2 | -32* | -2 | -1
c1ccc(Cc2c[nH]c3ccccc23)cc1 | 4 | 2 | -2 | 12 | -1
CCOc1ccc(-c2csc(NC(=O)CSCC(=O)O)n2)c2ccccc12 | -2 | 45* | 12 | 85 | 5
O=C(Nc1ccc(NC(=O)c2cccs2)cc1)c1ccccc1 | 4 | 10 | -6 | -9 | -2
CCCc1nnc(SCCSc2nnc(CCC)n2N)n1N | 12 | 5 | -32* | 16 | -1
Cc1ccc2cc(CN(C)C(=O)c3cccc(Cl)c3)c(=O)[nH]c2c1 | 1 | 5 | 1 | . | -1
O=C1C2CCCN2C(=O)N1CCN1CCN(c2cccc(C(F)(F)F)c2)CC1 (centres undefined) | . | -18 | . | -17 | .
CC1(C)CC(=O)C2=C(C1)c1c(ccc3ccccc13)NC2c1ccco1 (centres undefined) | -1 | -17 | -11 | 9 | 30*
O=C(CSc1nccn1Cc1ccc(Cl)cc1)Nc1ccc2c(c1)OCCO2 | 1 | -3 | -31* | . | 1
CCN(CC)CCOC(=O)c1ccc(NC(=O)c2cc3c(s2)-c2ccccc2OC3)cc1 | 7 | -15 | -27 | . | -8
Cc1ccccc1NC(=O)Cn1c(=O)n(Cc2ccccc2)c(=O)c2sc3ccccc3c21 | -1 | 7 | -37* | . | 1
SMILES | D1 agonist | D3 ag | D1 antagonist | D3 antag | D1 potentiator
CCN(CC)CC#CCC(C)(c1ccccc1)c1ccccc1 | 8 | -54 | 4 | -55* | 0
CCc1ccc(S(=O)(=O)c2cn(Cc3ccccc3)c3cc(N4CCCC4)c(F)cc3c2=O)cc1 | -1 | 9 | 3 | . | 0
O=C(O)C1C2CCC(O2)C1C(=O)NCc1ccc(Cl)cc1 (centres undefined) | 1 | 2 | -37* | -16 | -10
Cc1cc2cc(CNC(=O)C3CCCC3)ccc2n1C | 2 | -2 | -30* | -6 | -13
CCOc1ccccc1CNCc1c(C(=O)O)n(Cc2ccc(F)cc2)c2cc(C)ccc12 | 0 | 2 | 18 | . | 9
COc1cccc(CN(C(=O)COc2ccc(Cl)c(C)c2)C2CCS(=O)(=O)C2)c1 (centres undefined) | 5 | 2 | 1 | . | -1
Cc1ccc2c(c1)[C@@H]1[C@H](CO2)[C@H](c2ccccc2)[C@@]2(C)C(=O)N[C@H](C)C(=O)N12 | . | 31* | . | 8 | .
CC(=O)c1ccc(Nc2nc3c(S(=O)(=O)c4ccccc4)nnn3c3ccc(Cl)cc23)cc1 | 1 | 4 | -24 | . | -3
Cc1ccc(C)c(CS(=O)(=O)c2cn(CC(=O)N(C(C)C)C(C)C)c3ccccc23)c1 | 4 | -6 | 9 | . | -1
COc1ccc(OC)c(NC(=O)Nc2cccc(Cn3cccn3)c2)c1 | 0 | 5 | -36* | -23 | -10
O=C(COc1ccc2cc(Br)ccc2c1)N1CCOCC1 | . | 8 | . | 8 | .
CN=c1scc(-c2ccccc2F)n1/N=C/c1ccc(O)c(O)c1O | 19 | 107* | -41* | 11 | -10
CCOC(=O)N1CCC(Nc2c(Nc3cccc(CC)c3)c(=O)c2=O)CC1 | 0 | -33 | -3 | -62* | 6
C#CCOCCOCCOCCNc1nc(N2CCN(C(=O)CCCCCCCCCCNC(=O)[C@H]([C@@H](C)CC)n3cc(CCCCN=C(N)N)nn3)CC2)nc(N2CCN(C(=O)CCCCCCCCCCNC(=O)[C@H](CCCCN)n3cc(C)nn3)CC2)n1 | 3 | -20 | 31 | ? | -2
COc1ccc(NC(=O)CN2C(=O)CSc3ccc(S(=O)(=O)N(C)C)cc32)cc1Cl | 2 | -11 | -15 | . | -3
CC1CCCCN1CCCNC(=O)c1cc(Sc2cccc(Cl)c2)nc2ccccc12 (centres undefined) | 19 | -13 | -42* | . | -1
CCc1nc2ccc(C(=O)N3CCN(C(C)=O)CC3)cn2c1N(CCC(C)C)CCN(C)C | . | -19 | . | 0 | .
Nc1c(C(=O)C2CC2)sc2nc(-c3ccccc3)cc(C(F)(F)F)c12 | 66* | -5 | 21 | -5 | -3
CCC(C)(C)n1nnnc1C(c1cc2cc3c(cc2[nH]c1=O)OCO3)N1CCCCC1 (centres undefined) | 2 | 2 | -3 | 15 | 3
CC(C)COC(=O)N1CCCCC1c1cc(C(=O)N2CCOCC2)no1 (centres undefined) | . | 6 | . | 10 | .
O=C(OCC1(COC(=O)c2cccnc2)CCCC(COC(=O)c2cccnc2)(COC(=O)c2cccnc2)C1O)c1cccnc1 | . | 8 | . | . | .
COCCCNC(=S)N1CCN(c2ccc([N+](=O)[O-])cc2)CC1 | 8 | -8 | -33* | -22 | -4
Cc1ccc2[nH]cc(/C=C/c3cc[n+](C)cc3)c2c1 | 30* | 3 | 3 | -5 | 1
Nc1cccc(-c2nc3ncccc3o2)c1 | 2 | 1 | 7 | 2 | 0
CNS(=O)(=O)c1ccc(Oc2ccc(S(=O)(=O)NC)cc2)cc1 | 8 | -8 | -44* | -3 | -6
